We go through 93 compounds from PubChem BioAssay AID2029 (NMMLSC, 2009).

Out of some 320,000 compounds screened, about 210 (0.066%) were called active.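 The calls were made as follows: active = GFP response relative to DMSO above a set limit, near the screen mean plus 3 SD (cut at about 150% in these data); inconclusive = Fewer than 70 cells measured for a yeast strain; inactive = the rest.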 Shown is part of a subset that was picked to be rich in actives.

The test is described as follows: TOR pathway RTG branch CIT2 reporter changes – S. cerevisiae, GFP fusion, multiplex flow cytometry, MLPCN library, primary screen (AID 2029).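 Also: ratio of well median GFP fluorescence to mean of DMSO wells on the plate.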 The conditions noted are these: S. cerevisiae CIT2-GFP strain, 3 h, at 10 µM, stronger effect = higher value, 100 means same as DMSO wells. (In general: Flow cytometry measures light scatter and fluorescence of single cells or particles in a stream.)
Consider `CC(=O)Nc1ccc(S(=O)(=O)Nc2ccc(-c3ccc4nnc(C)n4n3)cc2)cc1`, for which the GFP response vs DMSO is 102% (inactive). `CC1(C)C2CC=C(/C=N/NC(=O)C3CC3)C1C2` (stereo not drawn): the GFP response vs DMSO is 91.7% (inactive).

Take `O=C(NC(=S)NC1CCS(=O)(=O)C1)c1cccc([N+](=O)[O-])c1` (stereo not drawn): the GFP response vs DMSO was 155% (active). The same measure for `Cc1c(C2=CCN(S(=O)(=O)c3ccc(Cl)cc3)CC2)c2ccccc2n1C`: 98.5% (inactive); for `C/C=C/c1ccc(OCC(O)CN2CCCCCCC2)c(OC)c1` (stereo not drawn): 101% (inactive); for `CC1Cc2ccccc2N1CC(=O)Nc1ccc2c(c1)OC(F)(F)O2` (stereo not drawn): 82.8% (inactive). `NC(=O)c1oc2ccccc2c1NC(=O)CS(=O)(=O)c1ccccc1`: the GFP response vs DMSO was 110% (inactive). On to `CCN(CC)S(=O)(=O)c1ccc(OC(C)C)c(N)c1`, for which the GFP response vs DMSO is 94.4% (inactive). As for `CCN(CC)P(=O)(/C(Cl)=C\Nc1c(C)n(C)n(-c2ccccc2)c1=O)N(CC)CC`, the GFP response vs DMSO was 113% (inactive).

Regarding `COc1cc(OC)cc(-c2c(C#Cc3ccsc3)c3cc(-c4ccc(SC)cc4)ccc3n2C)c1`, the GFP response vs DMSO is 109% (inactive). Next, `Cc1cc(NC(=O)/C=C/C(=O)N(CC(=O)NC2CCCC2)c2ccc(F)cc2)no1`: 96.7% (inactive); `O=C(NCC(=O)N1CCCCCCC1)c1ccccc1Cl`: 106% (inactive); `COc1ccc(/C=C(\C#N)c2c[nH]c3ccccc23)cc1`: 79.6% (inactive). Consider `COc1ccc(-c2cc(=O)oc3cc(OCC(=O)N[C@@H](Cc4c[nH]c5ccccc45)C(=O)O)ccc23)cc1`, for which the GFP response vs DMSO is 110% (inactive). The same measure for `C/C(=N\NC(=O)c1cc2c(s1)CCC(C)C2)c1cccnc1` (stereo not drawn): 104% (inactive); for `O=C(Nc1ccc(-c2cscn2)cc1)C1CCCN(Cc2ccc(CO)o2)C1` (stereo not drawn): 97.5% (inactive). Next, `CC(=O)Nc1ccc(Nc2nc3c(S(=O)(=O)c4ccc(C)c(C)c4)nnn3c3ccccc23)cc1`: 106% (inactive); `CCn1c(=O)c([N+](=O)[O-])c(NCc2ccc3c(c2)OCO3)c2ccccc21`: 88.2% (inactive); `O=C(NCc1nnc(SCC(=O)N2CCCc3ccccc32)o1)c1ccccc1F`: 91.6% (inactive). With `COc1ccc(C(=O)NC2CC2)cc1OC1CCN(Cc2ccc(SC)cc2)CC1`, the GFP response vs DMSO was 114% (inactive). Take `COc1ccc(S(=O)(=O)NCCOc2ccccc2)cc1F`: the GFP response vs DMSO is 94.3% (inactive). Turning to `COc1ccccc1C(=O)NCCC(=O)NC1=NCCS1`, the GFP response vs DMSO is 105% (inactive).

Turning to `O=C(NCCCn1ccnc1)/C(=C\c1ccccc1F)NC(=O)c1ccccc1`, the GFP response vs DMSO is 93.1% (inactive).

In the case of `NC(=O)NC(=O)C(OC(=O)CCNS(=O)(=O)c1ccccc1)c1ccccc1` (stereo not drawn), the GFP response vs DMSO is 115% (inactive).

Consider `CC(C)(C)CN1C(=O)C(=O)NC[C@H]1Cc1cccc2ccccc12`, for which the GFP response vs DMSO was 101% (inactive). For `COc1ccc(NC(=O)CC(NC(C)c2ccccc2)C(=O)O)cc1` (stereo not drawn), the GFP response vs DMSO was 101% (inactive).

For `CCCCC[C@@H]1C=C(C(=O)O)[C@H](c2ccc(C#N)cc2)N1S(=O)(=O)c1ccc(C)cc1`, the GFP response vs DMSO is 88.2% (inactive).

For `Cc1cccc(NS(=O)(=O)c2ccc(C)c(C(=O)NCc3cccnc3)c2)c1`, the GFP response vs DMSO was 107% (inactive).

In the case of `COc1ccc(NC(=O)CCn2ccnc2)c(OC)c1`, the GFP response vs DMSO is 106% (inactive). For the compound `COc1ccccc1C(CNC(=O)c1ccc(C)c(S(=O)(=O)N2CCCCC2)c1)N(C)C` (stereo not drawn), the GFP response vs DMSO is 97.1% (inactive). For `COCC(C)n1c(SCC(=O)NC2CCCCC2C)nc2ccccc2c1=O` (stereo not drawn), the GFP response vs DMSO is 101% (inactive). Consider `CC(C)C(NC(=O)C1CCC(C(C)(C)C)CC1)C(=O)NCCCN1CCCCC1` (stereo not drawn), for which the GFP response vs DMSO is 94.8% (inactive).

Turning to `CCN(CC(=O)Nc1cc(Cl)ccc1C)C(=O)Cn1c(=O)cnc2ccccc21`, the GFP response vs DMSO was 110% (inactive). As for `CCSC1=NCCN1S(=O)(=O)c1ccc(F)cc1`, the GFP response vs DMSO was 151% (active).

Take `C[n+]1ccc(/C=C/c2c[nH]c3ccccc23)cc1`: the GFP response vs DMSO is 274% (active). Turning to `CCC(C)(C)NC(=O)CN(C(=O)CCC(=O)Nc1nccs1)c1ccc2c(c1)OCO2`, the GFP response vs DMSO is 109% (inactive).

Turning to `Cc1ccc(C)c(Cn2nnc3c(=O)[nH]c(C(=O)Nc4ccc(F)cc4)nc32)c1`, the GFP response vs DMSO is 99.3% (inactive). Consider `CCc1ccc(Oc2coc3cc(O)ccc3c2=O)cc1`, for which the GFP response vs DMSO is 94.9% (inactive). With `CN(C)S(=O)(=O)c1cccc(NC(=O)COc2ccc3ccccc3c2)c1`, the GFP response vs DMSO was 90.9% (inactive). As for `Cc1ccccc1NC(=O)N1CCCC1C(=O)NCc1ccccc1` (stereo not drawn), the GFP response vs DMSO was 113% (inactive). For `CC(C)(C)OC(=O)NCCCCCNC(=O)c1[nH]cnc1C(=O)Nc1nccs1`, the GFP response vs DMSO is 104% (inactive). Consider `O=C(CC1OC(=O)c2ccccc21)NC1CCCCC1` (stereo not drawn), for which the GFP response vs DMSO was 109% (inactive).

For `CCc1ccc(S(=O)(=O)N/N=C\c2ccc([N+](=O)[O-])o2)cc1`, the GFP response vs DMSO is 91.7% (inactive). Next, `COc1ccc(C2(C)ON(c3ccccc3C(F)(F)F)C2=O)cc1` (stereo not drawn): 97% (inactive). With `Cc1ccc(-c2nc(CS(=O)(=O)CC(=O)NCc3ccc4c(c3)OCO4)c(C)o2)cc1`, the GFP response vs DMSO is 94.3% (inactive).

Regarding `CCCCCC1CC(COc2ccccc2)OC1=O` (stereo not drawn), the GFP response vs DMSO was 96.7% (inactive). For the compound `CC1=C2C(=O)OC(c3ccoc3)C2(C)CCC1` (stereo not drawn), the GFP response vs DMSO is 103% (inactive). Regarding `CCn1c(/C=C/Nc2ccccc2)[n+](CC)c2ccc(C(=O)OCC(F)(F)F)cc21`, the GFP response vs DMSO was 97.8% (inactive).

For the compound `CCn1c(SCC(=O)Nc2nc(C)cs2)nnc1C(C)NC(=O)c1ccccc1` (stereo not drawn), the GFP response vs DMSO is 101% (inactive). `COc1cccc(NC(=O)CN(C)C(=O)c2cc(C3CC3)nn2-c2ccccc2)c1`: the GFP response vs DMSO was 106% (inactive). Take `CCOc1cccc(-c2nnc(SCC(=O)NC3CC3)n2C)c1`: the GFP response vs DMSO was 98.9% (inactive).

Regarding `N#Cc1cccc(NC(=O)CN2CCCCCC2)c1`, the GFP response vs DMSO was 100% (inactive). `O=C(c1cc(COc2c(F)cccc2F)on1)N1CCSCC1`: the GFP response vs DMSO was 99.2% (inactive). Consider `CC1CC1C(=O)OCC(=O)c1c(N)n(C)c(=O)n(C)c1=O` (stereo not drawn), for which the GFP response vs DMSO is 97.2% (inactive). The same measure for `CC(C)Oc1ccc(/C=N/NC(=O)c2nnn(-c3nonc3N)c2CN(C)C2CCCCC2)cc1`: 99.5% (inactive); for `COc1ccccc1N(CC(=O)NC1CCCC1)C(=O)C1(C)CC(=O)N=C2C=CC(C)=CN21` (stereo not drawn): 104% (inactive). As for `Nc1ccc(C(=O)OCC(=O)NC2CCS(=O)(=O)C2)cc1[N+](=O)[O-]` (stereo not drawn), the GFP response vs DMSO was 91.7% (inactive). Next, `COc1ccc(Nc2cc(Sc3ccc(OC)cc3)ncn2)cc1`: 86.2% (inactive); `CCOC(=O)/C=c1\s/c(=C\c2ccc(C#N)cc2)c(=O)n1CC(=O)Nc1cccc(C)c1C`: 97.6% (inactive). As for `CS(=O)(=O)N1CCN=C1SCc1ccc(F)cc1`, the GFP response vs DMSO is 102% (inactive). Turning to `CCCc1nn(C)c2c(=O)[nH]c(-c3cc(S(N)(=O)=O)ccc3OCC)nc12`, the GFP response vs DMSO is 96% (inactive). For the compound `COCCCNS(=O)(=O)c1cccc(S(=O)(=O)c2cccc(S(=O)(=O)NCCCOC)c2)c1`, the GFP response vs DMSO is 115% (inactive). Next, `COc1ccc([C@H]2CC(=O)C=C(/C=C/c3ccc(Cl)cc3)C2)cc1`: 104% (inactive); `O=C(COC(=O)c1cc(S(=O)(=O)N2CCOCC2)ccc1Cl)NCCc1ccccc1`: 98.2% (inactive). For `O=C(CSc1ccc(C(F)(F)F)cc1[N+](=O)[O-])NCCOc1ccccc1`, the GFP response vs DMSO was 108% (inactive). Consider `Cc1ccc2c(=O)oc(N(C)C)nc2c1`, for which the GFP response vs DMSO is 105% (inactive).

For `COc1ccccc1CCCNC(=O)C1CCC(=O)N(CCN2CCOCC2)C1` (stereo not drawn), the GFP response vs DMSO was 94.1% (inactive). As for `O=C(N/N=C/c1c[nH]c2ccccc12)c1ccccc1O`, the GFP response vs DMSO is 80.8% (inactive). For the compound `O=C(NCC(F)(F)F)Nc1nnc(C(F)(F)F)s1`, the GFP response vs DMSO is 97.4% (inactive).

Consider `CCCCCc1nnc(NC(=O)c2ccc(=O)n(C)n2)s1`, for which the GFP response vs DMSO is 113% (inactive). Take `CC(OC(=O)CNC(=O)c1ccco1)C(=O)Nc1ccc(Cl)cn1` (stereo not drawn): the GFP response vs DMSO was 98.1% (inactive).

On to `COC(=O)COc1ccc2c(=O)c(Oc3ccccc3Br)coc2c1`, for which the GFP response vs DMSO was 100% (inactive). With `Cc1ccc(CNC(=O)C(=O)c2cn(CC(=O)N3CCCC3)c3ccccc23)cc1`, the GFP response vs DMSO is 104% (inactive). Regarding `Cc1ccccc1NC(=O)CSC(=O)c1ccccc1`, the GFP response vs DMSO is 102% (inactive). As to `CN(c1ccccc1)c1ccc(/C=c2\s/c(=C(/C#N)C(=O)C(C)(C)C)n(Cc3ccco3)c2=O)cc1`, the GFP response vs DMSO is 352% (active). For `COC(=O)C1=C(C)N(Cc2ccccc2)C(=NCCCOC(C)C)N[C@H]1c1ccccc1`, the GFP response vs DMSO was 69.2% (inactive). Regarding `Cc1ccc(S(=O)(=O)c2nnn3c2nc(N2CCN(c4ccccn4)CC2)c2ccccc23)cc1`, the GFP response vs DMSO is 94.5% (inactive). As to `COc1ccc(-n2nnc3c(=O)n(CC(=O)N4CCC(Cc5ccccc5)CC4)cnc32)cc1`, the GFP response vs DMSO is 89.3% (inactive).

On to `CCCCn1c(N)c(N2CCOCC2)c(=O)n(CC(=O)NCCc2ccccc2)c1=O`, for which the GFP response vs DMSO was 105% (inactive). Next, `CN1CCC(=NNC(=O)CN(c2cccc(Cl)c2)S(C)(=O)=O)CC1`: 95.2% (inactive); `O=C(N/C(=C\c1ccc([N+](=O)[O-])cc1)C(=O)N1CCOCC1)c1cccc(Br)c1`: 100% (inactive). The same measure for `COc1ccc(-c2nc(CS(=O)(=O)CC(=O)NCc3cccc(Br)c3)c(C)o2)cc1`: 150% (active); for `COc1ccc(CNS(=O)(=O)c2cc(-c3cc(C)no3)ccc2C(C)C)cc1`: 95.4% (inactive). For `Cc1cccc(CSc2ccc(-c3cccs3)nn2)c1`, the GFP response vs DMSO was 87.4% (inactive). `O=C(c1ccco1)N1CCN(C(=O)C2CC(c3ccc(Cl)c(Cl)c3)=NO2)CC1` (stereo not drawn): the GFP response vs DMSO is 89% (inactive).

Take `COc1ccccc1C(=O)OCC(=O)Nc1cccc(S(=O)(=O)NC2=NCCCCC2)c1`: the GFP response vs DMSO is 118% (inactive). As to `COC(=O)C[n+]1cccc2ccccc21`, the GFP response vs DMSO is 175% (active). Next, `CCOC(=O)c1c(CN(C)C)n(-c2ccccc2)c2cc(Br)c(O)cc12`: 101% (inactive); `CC(=O)NC1C(Oc2ccc(C=O)cc2)OC(COC(C)=O)C(OC(C)=O)C1OC(C)=O` (stereo not drawn): 102% (inactive). On to `COc1ccc(C(=O)N2CCCCC2C(=O)Nc2ccc(-n3nc(C)cc3C)cc2)o1` (stereo not drawn), for which the GFP response vs DMSO is 109% (inactive). Regarding `CCC(=C/c1sc2ccc3ccccc3c2[n+]1C)/C=C1\Sc2ccc3ccccc3c2N1C`, the GFP response vs DMSO is 189% (active). As to `Cc1ccc2nc(-c3ccc(NC(=O)CN(C)S(=O)(=O)c4ccccc4)cc3)sc2c1`, the GFP response vs DMSO was 111% (inactive).

Turning to `COc1ccc(NC(=O)CN(Cc2ccccc2)S(C)(=O)=O)cc1OC`, the GFP response vs DMSO is 101% (inactive).
